# This is a sample that favours compounds with a hit; in the whole collection about 19% have one here.
# HT1080 IDH1KD tx: qHTS for induction of synthetic lethality in tumor cells producing 2HG: qHTS for the HT-1080-IDH1KD cell line; Potency, µM (titrated, usually from 46.1 µM), inactives show at the highest dose activity, negative = toxicity, most hits filed as cytotoxic; hit rate 2% among 360,000; AID 686971, 2013; HT-1080 IDH1 knockdown viability, ATP luminescence, 48 h;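 note: potency is the fitted concentration of half-maximal effect; 0% = DMSO wells and -100% = cell-free medium wells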
#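 Using the IDH1-knockdown HT-1080 line run in the same batch and compound series as the NT line, viability after 48 h at 37 °C was determined by CellTiter-Glo luminescence and expressed as % activity.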
# IL-1B inflam inh: qHTS for Inhibitors of Inflammasome Signaling: IL-1-beta AlphaLISA Primary Screen; THP-1 LPS/ATP IL-1B secretion, AlphaLISA, 16 h; active compounds read low; activity change, % at 57.5 µM; hit rate 4.7% among 360,000; AID 743279, 2014; in the data active = activity change below about -50%; inconclusive = mostly about -30% to -49%
#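 THP-1 cells pretreated 1 hr with compounds (up to 57.5 uM final), then stimulated with LPS (250 ng/mL final) plus ATP (1.25 mM final); secreted IL-1B measured by AlphaLISA after 16 hr, decreased signal indicating inhibition.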
# TDP1 cell CPT: qHTS for Inhibitors of human tyrosyl-DNA phosphodiesterase 1 (TDP1): qHTS in cells in presence of CPT. hit rate 12% among 420,000. Potency, µM (highest dose often 46.2 µM), inactives show at the highest dose activity change, negative = growth inhibition, most hits filed as inhibitors. AID 686979, 2013. chicken DT40 Tdp1-/-;hTDP1 cells + 20 nM CPT, ATP luminescence, 48 h; note: potency is the fitted concentration of half-maximal effect; nearly all actives have a fitted effect of over 55% in size
#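 Chicken DT40 Tdp1-/- cells complemented with human TDP1, 400 cells/well, exposed to compounds plus 20 nM camptothecin for at least 48 h at 37 C; viability read as ATP content by CellTiter-Glo luminescence.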
# HT1080NT lethal: qHTS for induction of synthetic lethality in tumor cells producing 2HG: qHTS for the HT-1080-NT fibrosarcoma cell line; HT-1080-NT fibrosarcoma viability, CellTiter-Glo ATP luminescence, 48 h; Potency, µM (series often up to 46.1 µM), for inactives: top-dose activity, negative = less viability, most hits filed as cytotoxic; hit rate 1.6% among 360,000;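 note: NT is the 2HG producing partner of a matched IDH1 knockdown line; potency is the fitted concentration of half-maximal effect; 0% = DMSO-treated cells and -100% = media-only wells without cells; nearly all actives have a fitted effect of over 55% in size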
#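 750 cells/well, RPMI + 5% FBS; 2 h settle, compound pin-transfer, 48 h at 37 degrees C. CellTiter-Glo 10 min RT, luminescence. Normalized to DMSO and media-only wells.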
# TDP1 cell noCPT: qHTS for Inhibitors of human tyrosyl-DNA phosphodiesterase 1 (TDP1): qHTS in cells in absence of CPT; DT40 Tdp1-/- hTDP1 cells, no CPT, ATP luminescence, 48 h; Potency, µM (series often up to 46.2 µM), for the others: top-dose activity change, negative = growth inhibition, usual class: inhibitors; hit rate 15% among 420,000; AID 686978, 2013; note: potency is the fitted concentration of half-maximal effect; nearly all actives have a fitted effect of over 55% in size
#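 DT40 Tdp1-/-;hTDP1 cells, no CPT (DMSO vehicle only), 400 cells/well; compounds pin-transferred; ≥48 hr, 37 °C; CellTiter-Glo 30 min RT dark, luminescence read.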
# The depositor's hits bear a star; u = inconclusive; x = no result given; [ ] = remark or other dose. Unless noted, calls come from the whole dose curve; as a rule, active = well fitted curve in the direction sought with a large enough effect; inconclusive = small, poorly fitted or top-dose-only effect, or another doubt; inactive = no such curve, though single readings can be large; an effect the other way counts as inactive or inconclusive. Unless noted, % is set by controls: 0 for no effect and ±100 for the full control effect.
SMILES,HT1080 IDH1KD tx,IL-1B inflam inh,TDP1 cell CPT,HT1080NT lethal,TDP1 cell noCPT
COC(=O)c1cc(C(=O)OCC(=O)N(C)C2CCS(=O)(=O)C2)cc([N+](=O)[O-])c1 (stereo unspecified),20%,-2,-4%,21%,-14%
CCCCN(C)c1c(C)nc2ccc(C(=O)NCc3ccc(OC)cc3)cn12,-18%,u,13µM*,u,13µM*
CCN(N=O)c1ccc(/C=C/c2ccnc3ccccc23)cc1,x,x,6.3µM*,x,6.3µM*
Nc1ccn(C2OC(COP(=O)(O)O)C(O)C2O)c(=O)n1 (stereo unspecified),-17%,27,0.65µM*,-3%,1.2µM*
Cc1ccc(CNc2ncnc3cc(Cl)ccc23)cc1,23µM*,1,26µM*,u,18µM*
Cc1oc2c(cc(NS(=O)(=O)c3ccc(F)cc3)c3ccccc32)c1C(=O)O,-1%,3,-19%,-22%,-12%
Cc1ccc(C2=CC(=O)CC(C)(C)C2)cc1,2%,12,-12%,-6%,0%
Cc1cccc(NC(=O)NCCOCCn2c(=O)oc3ccccc32)c1C,x,x,u,x,-27%
COc1ccc([C@H]2CC(=O)C=C(c3cccc(Cl)c3)C2)cc1OC,3%,-66*,15µM*,6%,u
O=C(N/N=C/c1cc(Cl)cc([N+](=O)[O-])c1O)c1ccc2c(c1)OCO2,-4%,23,16µM*,-1%,9.2µM*
CC(C)=CCC/C(C)=C/CNC(=O)C[C@H]1C[C@H](C(=O)N2CCOCC2)[C@@]2(C)c3[nH]c4cc(-c5ccco5)ccc4c3CCN2C1=O,u,u,21µM*,u,13µM*
O=C(ONC(=O)C1C2C=CC(C2)C1C(=O)NOC(=O)c1ccccc1)c1ccccc1 (stereo unspecified),u,-16,3.3µM*,-16%,2.9µM*
Cc1nnc(NC(=O)c2ccccc2NC(=O)c2ccccc2)s1,-13%,16,-29%,-6%,-29%
c1ccc(-c2csc(NC3CCCCC3)n2)cc1,-7%,14,6%,-16%,-15%
Cc1cccc(C(=O)N2CCC(=O)N(C(COCc3cccc(C(F)(F)F)c3)Cc3ccccc3)CC2)c1 (stereo unspecified),-28%,u,29µM*,u,u
CCN(Cc1ccccc1)C(=O)c1c(-c2ccccc2Cl)noc1C,7%,28,u,0%,12µM*
CC(=O)Nc1ccc(S(=O)(=O)/N=C2\C(=O)c3ccccc3C([O-])=C2n2cc[n+](-c3ccccn3)c2)cc1,-16%,63,3.7µM*,-5%,8.2µM*
CS(=O)(=O)Nc1cccc(-c2cncnc2Nc2ccc(F)cc2)c1,x,x,11%,x,-11%
CCc1noc(C)c1C(=O)N1CCCSC1=Nc1ccccc1C(C)C,0%,-1,-24%,-3%,u
COc1ccccc1N1CCN(C(=O)C2CCC(Cn3c(=S)[nH]c4ccccc4c3=O)CC2)CC1 (stereo unspecified),-14%,30,23µM*,-5%,u
CC(C)c1c(C(=O)NCc2cccnc2)cnn1-c1nccc(-c2ccccc2F)n1,x,x,27%[9.04 µM],x,u
CCC1NC(=O)c2ccccc2N1c1cccc(Cl)c1 (stereo unspecified),u,34,u,-27%,16µM*
CC(C)C(=O)Nc1ccc(C(=O)NNC(=O)CCCOc2ccc(Cl)cc2Cl)cc1,8%,30,-5%,29%,-19%
O=S(=O)(c1ccccc1)N1CCN(C(=S)Nc2ccccc2Cl)CC1,-8%,-7,5%,-12%,-16%
CCCOc1ccc(C2c3c(oc4ccc(F)cc4c3=O)C(=O)N2CCc2ccc(OC)cc2)cc1 (stereo unspecified),x,x,1%,x,-28%
SMILES,HT1080 IDH1KD tx,IL-1B inflam inh,TDP1 cell CPT,HT1080NT lethal,TDP1 cell noCPT
O=c1c(-c2ccc(Cl)cc2)nc2cnc(N3CCOCC3)nc2n1CCc1ccccc1,x,x,1%,x,7%
COc1cc(CCCN2CCNC[C@@H]2Cc2ccccc2)cc(OC)c1OC,3%,-21,-10%,4%,6%
Cc1nnc(SCC(=O)Nc2ccccc2F)n1-c1ccc(F)cc1,11%,4,7%,6%,6%
CCC(Sc1nc2nccnc2c(=O)n1Cc1ccc(F)cc1)C(=O)NC1CCCCC1 (stereo unspecified),x,x,21µM*,x,u
CCN(C(=O)CSc1nnc(-c2ccco2)n1CC)c1c(N)n(Cc2ccccc2)c(=O)[nH]c1=O,-1%,-4,-8%,-7%,4%
COc1ccc(/C=N/OCC(=O)Nc2cc(C)on2)cc1OC,6%,-4,9%,6%,-29%
CCCN(C(=O)Cc1nc(-c2ccc(OC)cc2)no1)c1ccccc1C,x,x,21µM*,x,u
O=C(NCCc1ccccc1)c1ccc2c(c1)S(=O)(=O)c1cc(Cl)ccc1C2=O,8%,5,21µM*,5%,-94%
Cc1nn2c(=O)cc(COC(=O)c3cccc(NC(=O)c4ccc(F)cc4)c3)nc2s1,x,x,12µM*,x,10µM*
CN(C)/C=C/C(=O)C(F)(F)F,7%,-5,9%,12%,-3%
O=C(CSc1nnc2c(Cl)cc(C(F)(F)F)cn12)N(Cc1ccccc1)Cc1ccccc1,-7%,-29,-74%,-26%,21µM*
CC1=CC(C)[C@@H]2COC(c3ccc(O)cc3)[C@H]1C2C (stereo partly specified),2%,14,u,3%,u
Cc1cc(C)c(NC(=O)CCCCCNC2CCCCC2)c(C)c1,1%,-11,u,2%,u
CCOC(=O)[C@]12CCC=C1N(Cc1ccc(Cl)cc1Cl)C(=O)[C@H](CC(=O)N1CCCC1)C2,-21%,-19,16µM*,1%,15µM*

# Screening data from PubChem.
